# Bioassay records (PubChem)
# Hits are enriched below; roughly 3.8% of the tested compounds scored in any of these assays.
# PrP UTR inh = suppresses PrP 5' UTR mRNA reporter expression. 340,000 tested, 0.35% active. cell-based PrP 5' UTR mRNA reporter, plate reader. inhibition, % (concentration not given with the values); in the data active = inhibition above about 52%; also: 0 = median of the neutral control wells
# GDH-TPI inh = GDH-TPI coupled enzyme inhibition counter-screen. GDH-TPI coupled enzyme counterscreen, NADH absorbance. inhibition, % at 4.8 µM. 360,000 tested, 1.2% active; in the data active = inhibition above about 30%;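 also: 0% = DMSO wells and 100% = wells lacking the enzyme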
# PrPC TRFRET = cell surface PrPC inhibition, primary TR-FRET screen; AID 720596; 370,000 tested, 0.43% active; inhibition, % at 13.8 µM; TR-FRET read-out; in the data active = inhibition above about 24%; also: 0% = median of the test wells and 100% = reference compound wells
# Yp Topo-I inh = blocks Yersinia pestis topoisomerase I activity; Y. pestis Topo-I cleavage product accumulation, plate reader; activity, % at 10 µM; 360,000 tested, 0.064% active; in the data active = activity above about 50%, passing the limit was not always enough
# Mtb hypoxia rep = reduces hypoxia-regulated biosensor signal in M. tuberculosis. AID 1159583. fluorescence inhibition, % (concentration not given with the values). 300,000 tested, 0.1% active. M. tuberculosis hypoxia-regulated fluorescent reporter, fluorescence; in the data active = fluorescence inhibition mostly above about 23%, no sharp cut-off; inactive = mostly below about 17%
# Mtb FBA inh = Mtb fructose-bisphosphate aldolase inhibition. AID 588726. 360,000 tested, 2.3% active. inhibition, % at 1 µM. purified M. tuberculosis FBA, fluorescence read-out; in the data active = inhibition above about 27%;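 also: 0% = vehicle and 100% = reference inhibitor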
# Target sequence (P9WQA3 whole entry, looked up): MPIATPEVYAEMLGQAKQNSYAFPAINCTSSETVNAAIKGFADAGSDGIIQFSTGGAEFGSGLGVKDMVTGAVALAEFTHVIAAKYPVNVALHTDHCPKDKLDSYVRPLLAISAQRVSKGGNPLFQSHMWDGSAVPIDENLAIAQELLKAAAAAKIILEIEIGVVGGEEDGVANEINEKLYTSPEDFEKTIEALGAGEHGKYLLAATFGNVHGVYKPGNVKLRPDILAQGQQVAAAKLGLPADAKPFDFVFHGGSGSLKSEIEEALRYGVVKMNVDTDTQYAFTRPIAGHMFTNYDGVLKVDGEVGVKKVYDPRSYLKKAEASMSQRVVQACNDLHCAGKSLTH
# Numbers without * were called inactive; x = no result given; + = active, no number; ! = a repeat was not active.
SMILES,PrP UTR inh,GDH-TPI inh,PrPC TRFRET,Yp Topo-I inh,Mtb hypoxia rep,Mtb FBA inh
Cc1nn2c(-c3cccnc3)ccnc2c1-c1ccccc1,-18,4,-8,-1,13,0
COc1cc(C=NNC(=O)c2ccc(N3CCCC3=O)cc2)ccc1O,x,x,x,x,24,x
O=C(NCc1ccco1)c1ccc2ccccc2n1,-20,-2,7,5,15,0
CSc1nc(C)c(Cc2c(F)cccc2Cl)c(=O)[nH]1,-9,10,-3,-12,2,1
COc1cccc(-c2c(-c3cc(OC)cc(OC)c3)n(C)c3ccc(-c4cnc(N5CCOCC5)nc4)cc23)c1,-19,2,-3,9,45*,4
COc1cc(OC)c(OC)cc1C=Cc1ccc2ccccc2n1,x,31*,-12,17,x,7
COc1cc2c(cc1OC)C(C)=NC1(CCCCC1)C2,2,15,-6,-8,17,186*
O=C(NC1CCC(=O)N(CCC(Oc2ccccc2)c2ccccc2)CC1)OCc1ccccc1 (stereo unspecified),x,x,x,x,-2,x
O=C(/C=C/c1ccco1)NC(=S)Nc1ccccc1N1CCCC1,-4,27,-1,-2,-1,-5
CNc1ccc(-c2cccc(CO)c2)cn1,x,7,-1,-6,x,171*
CC(C)(C)CC(=O)Nc1cccc(-c2cn3cccnc3n2)c1,-34,7,-8,-4,5,+
Cn1c(=O)c2c(nc(N/N=C/c3ccco3)n2C)n(C)c1=O,-13,56*,3,-1,x,1
COc1ccc(NC(=O)CON=C(C)c2cccs2)cc1,x,x,x,x,16,x
Cc1ccc2c(CN3CCN(Cc4ccc5c(c4)OCO5)CC3)cc(=O)oc2c1C,-13,0,-3,5,3,3
CCOc1ccc(-n2nc3cc(C)c(N)cc3n2)cc1,-15,20,9,2,10,164*
O=C(O)CC/C(=C/c1cccc(NC(=O)c2ccccc2Cl)c1)c1nc2ccccc2s1,-3,37*,2,14,9,12
COC(=O)c1cc2c(s1)=NC=NP=2(N1CCOCC1)N1CCOCC1,36,31*!,-3,3,2,1
CC(C)C(CO)Nc1nc(NCc2ccc(S(N)(=O)=O)cc2)c2ncn(C(C)C)c2n1 (stereo unspecified),x,x,x,x,-2,x
O=c1c2ccccc2nc(N/N=C/c2ccc(O)cc2)n1O,-6,32*,-11,-12,x,5
CCOC(=O)C(=CNc1ccc(O)c(C(=O)OC)c1)C(=O)OCC,-9,26,6,3,3,-2
COc1c2c(cc3oc(=O)c4c5ccc(O)cc5oc4c13)OC(C)(C)CC2,-37,10,3,4,x,14
C#CCOCCOCCOCCNc1nc(N2CCN(C(=O)C(CCC(=O)O)n3cc(C(N)CC(C)C)nn3)CC2)nc(N2CCN(C(=O)C(CCC(=O)O)n3cc(C(N)C(C)CC)nn3)CC2)n1 (stereo unspecified),x,x,x,x,1,x
COc1ccc(-c2ccc(/C=N/N3C(=O)C4C5C=CC(C6CC56)C4C3=O)o2)c([N+](=O)[O-])c1 (stereo unspecified),-32,15,-4,-1,x,1
S=c1[nH]nc(-c2ccco2)n1N=Cc1ccccc1,x,x,x,x,15,x
COc1ccc2ccc3cccc[n+]3c2c1,-46,-2,-6,-19,x,134*
SMILES,PrP UTR inh,GDH-TPI inh,PrPC TRFRET,Yp Topo-I inh,Mtb hypoxia rep,Mtb FBA inh
Cc1ccc(S(=O)(=O)c2c(N)n(NC(=O)C3CC3)c3nc4ccccc4nc23)cc1,-1,23,-6,1,5,181*
CC(C)CC(NC(=O)c1nc[nH]c1C(=O)N(C)Cc1ccccc1)C(=O)OCc1ccccc1 (stereo unspecified),x,x,x,x,5,x
CCOc1cc(/C=N/Nc2ccc(C(=O)O)cc2)ccc1OC(=O)c1ccccc1C,-28,51*,2,0,x,-2
CCOC(=O)CSc1nc2ccccc2c(=O)n1CC,-7,4,-3,6,2,2
COc1ccc(-c2oc3ccc(-c4ccc(OC)nc4)cc3c2C#CC2(O)CCCCC2)cc1,-9,31*,7,-9,-8,7
CCN(CC)CCCNC(=O)c1cn(CC)c2cc(N3CCN(C(=O)c4ccco4)CC3)c(F)cc2c1=O,-3,20,3,-1,3,54*
COc1cccc(CN2CCN(Cc3cc(OC)c(OC)c(OC)c3)CC2)c1OC,-7,4,5,-17,14,2
COc1ccc(NC(=O)/C(Cl)=C(/Cl)S(=O)Cc2ccc(Cl)cc2)cn1 (stereo unspecified),-17,-2,29*,9,x,0
CN(C)c1ccc(/C=N/n2c(-c3cccnc3)n[nH]c2=S)cc1,-19,18,-9,0,x,-2
Nc1nccnc1C(=O)NN=Cc1ccco1,x,x,x,x,2,x
Cc1oc2c(CN3CCCCC3)c(O)ccc2c(=O)c1-c1ccc(Br)cc1,-51,33*,5,6,0,130*
COc1cc2c(cc1NCc1ccccn1)oc1ccccc12,-59,0,-2,0,x,29*
Cc1nc2ccc(NC(=S)N3CCCC3)cc2nc1C,-16,8,10,9,10,15
COc1ccc(-c2ccc(N(C)C)cc2)cc1C1C2C=CCC[C@@]2(C)C(=O)N1Cc1ccccc1 (stereo partly specified),x,x,x,x,-1,x
O=C(NN=Cc1ccccc1OC(F)F)NC1CCCCC1,x,x,x,x,12,x
O=C(N/N=C/c1ccc2c(c1)OCO2)c1ccc(Br)o1,-103,47*,9,-6,x,-2
Cc1ccc2c(=O)cc(C(=O)NCc3ccccc3)oc2c1C,5,0,-3,-1,18,8
CCCCNC(=O)c1nc(-c2ccncc2)oc1-c1ccccc1,x,x,4,x,x,+
O=C(O)CCCNC(=O)CC1S/C(=N/N=Cc2ccccc2O)NC1=O (stereo unspecified),x,x,x,x,-13,x
Cc1ccc(/C=N/Nc2nc3ccccc3s2)o1,-107,56*,8,-5,x,-4
COc1ccccc1/C=C/C=N/NC(=O)c1cccs1,-70,45*,-11,9,x,0
Cc1ccc(C(=O)NN=Cc2cccc3ccccc23)cn1,x,x,x,x,20,x
COc1ccc(-c2c(-c3cc(OC)cc(OC)c3)n(C)c3ccc(-c4ccc(OC)c(F)c4)cc23)cc1,2,9,4,1,0,5
O=C(O)C(Oc1ccc2c(-c3ccccc3)cc(=O)oc2c1)c1ccccc1 (stereo unspecified),-24,10,-4,14,13,0
CN(C)CCCNC(=O)/C(=C\c1ccc(-c2ccc(Br)cc2)o1)NC(=O)c1ccccc1,-19,25,-8,-26,13,4
COc1nc(-c2ccccc2)cc(-c2ccc(OC)c(OC)c2)n1,-149,36*,7,21,3,21
O=S(=O)(N/N=C\C=C\c1ccccc1)c1ccc(Cl)cc1,x,59*,-1,-3,x,0
